Compound activity as filed in PubChem BioAssay.
KinaseGlo FLuc: counter-screen: inhibitors of Kinase-Glo firefly luciferase | Q27757 | Kinase-Glo luciferase, ATP luminescence, 8 min | Potency, µM (series often up to 38.3 µM), inactives show at the top dose activity change, negative = inhibition, hits mostly inhibitors | 200,000 compounds, 0.28% hits | AID 1379; note: % is set by controls: 0 for no effect and ±100 for the full control effect; nearly all actives have a fitted effect of over 60% in size
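Substrate mix (final 50 mM imidazole pH 7.2, 50 mM KCl, 7 mM MgCl2, 10 uM ATP, 0.01% Tween 20, 0.05% BSA) plus pin-tool compound, then Kinase-Glo detection mix; 8 min ambient, luminescence read.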
NPC1 prom act: activators of NPC1 promoter; Huh7 NPC1 promoter luciferase reporter, 24 h; Potency, µM (doses to about 9.22 µM), without a hit: at the top dose activation, hits mostly activators; 320,000 compounds, 2.4% hits; note: % of control where 0% means no effect; nearly all actives have a fitted effect of over 60% in size
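NPC1 promoter–luciferase Huh7 cells; 24 h compound; luminescence.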
SMN2 splice up: SMN2 splice variant enhancement. AID 1458. HEK293 SMN2-luciferase splicing reporter, luminescence, 30-36 h. Potency, µM (top dose mostly 46.1 µM), for inactives: at the highest dose activity change, positive = activation, hits mostly activators. 210,000 compounds, 2.8% hits; note: % of control where 0% means no effect; nearly all actives have a fitted effect of over 55% in size
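qHTS luciferase splicing reporter: luminescence rises when SMN2 exon 7 is included in transfected HEK293 cells. Compound exposure lasted 30-36 h at 37C, with 4.5 mM final sodium butyrate as control, followed by a ONE-Glo read.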
ELG1 genotox: inducers of genotoxicity in HEK293T ELG1-luciferase cells; HEK293T ELG1-luciferase reporter, luminescence, 16 h; Potency, µM (titrated, usually from 46 µM), without a hit: top-dose activity change, positive = activation, actives largely listed as activators; 330,000 compounds, 1.3% hits; AID 504466; note: % of control where 0% means no effect; nearly all actives have a fitted effect of over 60% in size
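After overnight (16 hr) compound treatment at 37 °C, ELG1-luciferase HEK293T cells were lysed with ONE-Glo; luminescence quantified 30 min later at room temperature.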
FLuc modulator: firefly luciferase modulation, counter-screen for miR-21 project; P08659; purified FLuc, Km substrates, luminescence inhibition; Potency, µM (series often up to 57.5 µM), for inactives: at the highest dose activity change, negative = inhibition, actives largely listed as inhibitors; 360,000 compounds, 6.9% hits; AID 588342;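 note: plate controls were vehicle for no effect and reference inhibitor for full effect; nearly all actives have a fitted effect of over 55% in size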
Target sequence (P08659 whole entry, looked up): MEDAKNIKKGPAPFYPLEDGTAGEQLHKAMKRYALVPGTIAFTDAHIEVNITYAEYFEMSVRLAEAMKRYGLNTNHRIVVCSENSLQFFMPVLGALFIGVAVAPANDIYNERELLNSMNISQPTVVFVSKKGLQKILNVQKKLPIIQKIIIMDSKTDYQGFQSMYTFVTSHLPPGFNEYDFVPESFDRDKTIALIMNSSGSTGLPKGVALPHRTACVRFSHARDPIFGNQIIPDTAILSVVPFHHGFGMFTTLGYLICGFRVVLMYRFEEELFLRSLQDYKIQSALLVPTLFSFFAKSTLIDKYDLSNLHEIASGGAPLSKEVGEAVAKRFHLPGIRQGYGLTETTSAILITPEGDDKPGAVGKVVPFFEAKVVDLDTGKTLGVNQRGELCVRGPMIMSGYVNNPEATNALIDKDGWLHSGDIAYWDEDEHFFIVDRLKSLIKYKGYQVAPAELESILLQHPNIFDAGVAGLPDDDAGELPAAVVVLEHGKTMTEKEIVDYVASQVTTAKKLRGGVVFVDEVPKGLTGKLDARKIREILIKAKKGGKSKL
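Purified P. pyralis luciferase (10nM final) with 10uM D-luciferin and 10uM ATP (Km levels) in 50mM Tris acetate pH 7.5, 10mM Mg acetate, 0.01% Tween-20, 0.05% BSA; qHTS 6-point titration, ~60 µM downward; luminescence read.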
Rab9 promoter act: activators of Rab9 promoter | Huh7 Rab9 promoter-luciferase reporter, luminescence, 24 h | Potency, µM (doses to about 9.22 µM), for inactives: at the highest dose activation, negative = inhibition, actives largely listed as activators | 320,000 compounds, 2.8% hits; note: % of control where 0% means no effect; nearly all actives have a fitted effect of over 60% in size
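Huh7 reporter line, Rab9 promoter upstream of luciferase. Compound exposure 24 h at 37 °C in reduced-serum medium with 10% FBS. Read-out: luminescence.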
The depositor's hits bear a star; u = inconclusive; x = no result given; [ ] = dose if it differs, or a comment. Sampled rows, rich in hits. Any-hit rate of the full collection: about 7.5%. Calls come from the whole dose curve; as a rule, active = well fitted curve in the direction sought with a large enough effect; inconclusive = small, poorly fitted or top-dose-only effect, or another doubt; inactive = no such curve, though single readings can be large; an effect the other way counts as inactive or inconclusive. Potency is the fitted concentration of half-maximal effect.

SMILES | KinaseGlo FLuc | NPC1 prom act | SMN2 splice up | ELG1 genotox | FLuc modulator | Rab9 promoter act
O=C(O)c1cc(-c2cccc3ccccc23)nc2ccccc12 | x | 1.3% | x | -6.9% | 26.9µM* | -2.4%
C=CCN(CC(=O)O)S(=O)(=O)c1ccccc1C(F)(F)F | 1.7% | -6.8% | -1.5% | -0.3% | -3.0% | u
Cc1cc(-c2ccccc2)nc(N/N=C/c2cccnc2)n1 | -17.7% | 4.8% | x | -1.9% | 12µM* | 1.3%
COc1ccc(OCCC(=O)OCC(=O)NCc2ccccc2OC)cc1 | x | -0.2% | x | 1.8% | -2.4% | 2.0%
O=C(Nc1ncc2c(n1)-c1ccccc1CC2)c1ccc(F)cc1 | 1.4% | 2.5% | -15.9% | -4.6% | u | -1.5%
Cc1ccc(-c2cc3c(N=O)c4ccccc4c-3n[nH]2)cc1 | 10µM* | 2.1% | -89.8% | u | 0.0953µM* | u
CN(CCc1ccccn1)C(=O)CCC1CCCN(C(=O)NC2CCCCC2)C1 (stereo not drawn) | x | 2.7% | x | 4.3% | -0.5% | 14.7%
N=c1c(C(=O)NC2CCCCC2)cc2c(=O)n3ccccc3nc2n1CCc1ccccc1 | x | 1.1% | x | -7.5% | 4.6% | -6.3%
O=C1CC(Cc2ccc(Cl)cc2)C(=O)N1c1ccccn1 (stereo not drawn) | 1.1% | -2.6% | 31.6µM* | 4.0% | -1.9% | -2.0%
COc1ccc(CCCc2nnc(SCC(=O)Nc3ccc(F)cc3)o2)cc1C | x | x | -10.3% | x | 5.0% | x
CCOC(=O)N1CCN(C(=O)CNC(=O)c2nn(-c3ccc(OC)cc3)c(=O)c3ccccc23)CC1 | 2.0% | 6.1% | 25.5% | 0.1% | 3.79µM* | u
CCOC(=O)C(C)On1c(-c2ccccc2)nc2ccc([N+](=O)[O-])cc21 (stereo not drawn) | -3.3% | u | 27.7% | 3.3% | -11.4%[2.3 µM] | u
Cc1cccc(C(=O)OCC(=O)Nc2ccc3c(c2)OCCO3)c1 | x | 8.3% | x | 9.7% | 19µM* | 12.2%
Cc1ccc(/C=N/Nc2ccc(F)cc2)s1 | x | 29.5% | x | 10.0% | u | 27.1%
CN(C)c1ccc(CNc2nc(-c3ccco3)nn2S(=O)(=O)c2ccc3ccccc3c2)cc1 | x | x | x | x | -12.2% | x
C=CCn1c(COc2ccccc2)nc2ccccc21 | x | 14.5% | x | 3.7% | 26.9µM* | 15.8%
CCC1CSC(Nc2ccc(C(=O)/C=C/c3cccc(C)c3)cc2)=N1 (stereo not drawn) | 2.8% | -4.4% | -58.6% | 13.3% | u | -2.8%
CCCn1nnnc1NCc1ccccc1Cl | x | -5.7% | x | -2.5% | -1.1% | 0.5%
COc1ccc2c(c1)c(=O)oc1c(C)c(OCc3cc(C(=O)O)oc3C)ccc12 | -1.7% | -0.8% | 0.9% | u | 10.7µM* | 11.6%
N#Cc1ccc(-c2csc(-c3ccno3)n2)cc1 | x | 2.3% | x | 5.1% | -14.1% | -5.2%
CC(C)c1ccc(C(=O)COC(=O)C(O)c2ccccc2)cc1 (stereo not drawn) | x | x | x | -2.0% | x | x
CN(C(=O)CSc1nc2c(c(=O)[nH]1)CCCC2)c1ccccc1 | x | x | x | x | -0.7% | x
Cc1ccc(C)c(-c2cc(C(=O)Nc3cccnc3)c3ccccc3n2)c1 | x | -0.7% | x | -15.4% | 0.8% | 11.1%
Cc1oc2c(CN3CCC(C)CC3)c(O)ccc2c(=O)c1-c1ccccc1 | x | -3.7% | x | -0.6% | 0.6% | -0.9%
CC(C)(C)C(=O)Nc1nc(-c2ccccc2)ns1 | -3.9% | 0.501µM* | 1.58µM* | 14.4% | 5.36µM* | 0.631µM*
SMILES | KinaseGlo FLuc | NPC1 prom act | SMN2 splice up | ELG1 genotox | FLuc modulator | Rab9 promoter act
O=c1nc2sc3ccccc3n2c(=O)n1-c1cccc(Cl)c1 | -0.6% | 12.7% | x | 4.61µM* | -3.6% | u
COc1ccc(N=Nc2[nH]c3ccc(C)cc3c2O)cc1 | -2.8% | 7.2% | 0.0%[1.84 µM] | 13.1% | -11.2% | 24.2%
O=C(Nc1ccccc1)N1CC=C(c2ccccc2)CC1 | 1.0% | 2.24µM* | 12.6µM* | 2.59µM* | 4.78µM* | 1.58µM*
COc1ccccc1NC(=O)c1cnc(SCC(=O)NCC2CCCO2)n(C)c1=O (stereo not drawn) | x | -2.4% | x | 6.2% | 5.36µM* | -0.6%
CCCCCOc1ccc(C(=O)Nc2ccc(N3CCOCC3)cc2N2CCOCC2)cc1 | x | -6.7% | x | 0.7% | -1.4% | 4.1%
CCc1ccc(NC(=S)N2CCCC(C(F)(F)F)C2)cc1 (stereo not drawn) | 6.7% | 1.4% | -12.1% | 4.2% | 15.1µM* | 2.2%
COc1cccc(/C=N/NC(=O)NC2CCCCC2)c1O | x | u | x | u | 16.9µM* | u
Cc1c(-c2nc(-c3ccc(C(C)(C)C)cc3)no2)n(C)oc1=O | x | u | x | u | 10.7µM* | u
O=c1[nH]nc(-c2ccccc2)c2ccccc12 | x | 1.0% | x | -9.8% | -2.0% | 0.9%
Cc1ccc(/C=N/NC(=O)c2cccs2)o1 | -3.6% | 15.6% | 9.1% | 14.0% | 16.9µM* | 1.6%
COc1ccc(-c2nc3cc([N+](=O)[O-])ccc3o2)cc1 | x | 2.51µM* | x | u | 0.477µM* | 1.58µM*
CC(C)N=C=NC(C)C | x | x | -1.1% | x | x | x
CC1(C)CC(=O)C2=C(C1)Nc1ccccc1NC2 | 4.5% | 0.2% | 4.6% | -0.4% | -1.5% | -1.2%
O=c1oc(/C=C/c2ccco2)nc2sc3c(c12)CCC3 | -4.0% | 17.8% | 15.0% | 0.3% | 0.953µM* | 16.3%
CN1CCCN(S(=O)(=O)c2ccc(Cl)c(Cl)c2)CC1 | 1.4% | -1.6% | -3.5% | 1.6% | -0.1% | u
[O-]/[N+](=C/c1ccc(F)cc1)c1ccccc1 | -14.9% | 21.1% | -8.7% | 3.8% | u | 20.6%
CC1(C)CC(=O)c2sc(NC(=O)C(C)(C)C)nc2C1 | 4.7% | u | x | u | u | 2.82µM*
COc1cc(OC)cc(C(=O)N[C@H](C(=O)OCC(=O)Nc2ccc3c(c2)OCO3)C(C)C)c1 | x | x | x | -3.3% | x | x
CCc1ccc(NC(=S)N2CCCC2)cc1 | x | u | x | 18.3µM* | 21.3µM* | u
COc1ccc(Br)cc1/C=N/NC(=O)C[n+]1ccccc1 | x | -0.8% | x | 0.7% | -2.9% | 4.6%
Cc1csc(=O)n1CC(=O)Nc1ccc(C(C)C)cc1 | x | 24.7% | x | u | u | u
O=C(NCCNC(=O)c1ccccc1)c1ccccc1 | x | -2.1% | x | 2.5% | -0.2% | 2.2%
COc1ccc(-n2nc(C(=O)NCC(=O)N3CCCC3)c3ccccc3c2=O)c(OC)c1 | x | -1.9% | x | 9.5% | 13.5µM* | 8.2%
COc1cc2c(cc1NC(=O)C1CCCO1)oc1ccccc12 (stereo not drawn) | 2.4% | 3.98µM* | 25.1µM* | 4.61µM* | 6.01µM* | 3.55µM*
Cc1ccnc(N2C(=O)c3ccccc3C2Nc2cccc(C)c2C)c1 (stereo not drawn) | -1.7% | -3.5% | 8.8% | 0.7% | 3.4% | -3.6%
